Experimental findings from PubChem BioAssay (Tox21) are described below.

Results filed as inconclusive are left out. Calls of active or inactive are those of the source. Unless noted, the call rests on the fitted dose curve; in most records, active means well fitted curve in the direction sought with a large enough effect in the repeat runs; inconclusive means weak or mixed curves; inactive means no such curve, though single readings can be large; an effect the other way counts as inactive or inconclusive. Non-standard residues stand in square brackets, D forms with d. Residues, ends and D or L forms follow the SMILES beside them. pGlu = O=C1CC[C@@H](C(=O)O)N1; Thz = O=C(O)[C@@H]1CSCN1

A short description of test [1]: qHTS assay to test for compound auto fluorescence at 535 nm (green) in HEK293 cells (AID 720680; further: potency means the concentration at half of the fitted maximal effect). (Quantitative high-throughput screening tests each substance at several concentrations.)
A short description of test [2]: qHTS assay to test for compound auto fluorescence at 535 nm (green) in HEK293 cell free culture (AID 720682). Further: potency means the concentration at half of the fitted maximal effect. The gist of the method:
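Green-label autofluorescence (485 nm excitation, 535 nm emission) measured on compound added to cell-free culture medium (DMEM, 10% FBS). Output is expressed relative to fluorescein.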

The nature of test [3]: qHTS assay to test for compound auto fluorescence at 590 nm (red) in HEK293 cell free culture (AID 720683). A digest of the protocol:
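Tox21 10K library compounds were pinned into cell-free DMEM with 10% FBS and fluorescence was read at excitation 540 nm. Activity is expressed as Rose Bengal sodium equivalency.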

Test [4] in a line: qHTS assay to test for compound auto fluorescence at 590 nm (red) in HepG2 cell free culture (AID 720684). The gist of the method: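 Readout: intrinsic compound fluorescence at 590 nm emission after 540 nm excitation, scaled to Rose Bengal sodium. Matrix was cell-free MEM with 10% FBS; DMSO vehicle wells served as control.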
Test [5] is described as follows: qHTS assay to test for compound auto fluorescence at 460 nm (blue) in HepG2 cell free culture (AID 720685). A digest of the protocol: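 Cell-free plates of MEM plus 10% FBS received 23 nL compound or DMSO vehicle; blue-channel (405/460 nm) intensity scored against triamterene as reference fluorophore.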
Test [6] can be described thus: qHTS assay to test for compound auto fluorescence at 535 nm (green) in HepG2 cell free culture (AID 720686). Further: potency means the concentration at half of the fitted maximal effect.
Test [7] is described as follows: qHTS assay to test for compound auto fluorescence at 460 nm (blue) in HepG2 cells (AID 720687). A digest of the protocol: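 Cells (2,000/well in MEM with 10% FBS) attached overnight at 37 C, then were exposed to compound or DMSO for 1 hr at 37 C, 5% CO2. Fluorescence read at Ex/Em 405/460 nm, expressed as triamterene-equivalent signal.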
In test [8] the target is Glucocorticoid receptor (Homo sapiens) (UniProt P04150). As to the kind of experiment: qHTS assay to identify small molecule agonists of the glucocorticoid receptor (GR) signaling pathway (AID 720691; active means well fitted activation curve with a large enough effect in the signal ratio in the repeat runs, not every such curve was filed as active; the % refers to the signal ratio). As to conditions: GR-bla HeLa, beta-lactamase reporter ratio, 18 h; activation: at 62.4 µM (top of the series). The gist of the method:
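Agonist-mode qHTS in HeLa cells stably expressing a glucocorticoid-response-element beta-lactamase reporter. Fluorescence intensity read with FRET substrate (2 h, room temperature) after 18 h compound treatment at 37 C.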

The target is the same in test [9]. As to the kind of experiment: qHTS assay to identify small molecule antagonists of the glucocorticoid receptor (GR) signaling pathway (AID 720692; active means well fitted inhibition curve with a large enough effect in the signal ratio in the repeat runs, not every such curve was filed as active; the % refers to the signal ratio). A digest of the protocol:
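Inhibition of dexamethasone-driven (5 nM final) beta-lactamase expression was measured in GRE-reporter HeLa cells over 18 h at 37C. Fluorescence was read after 2 h with the B/G FRET substrate at room temperature.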

A short description of test [10]: qHTS assay to identify small molecule antagonists of the glucocorticoid receptor (GR) signaling pathway - cell viability counter screen (AID 720693). Further: nearly all actives have a fitted effect of over 55% in size.
Test [11] in a line: qHTS assay for identifying genotoxic compounds that show differential cytotoxicity against isogenic chicken DT40 cell lines with known DNA damage response pathways - wild type cell line (AID 743012). Further: nearly all actives have a fitted effect of over 60% in size. Further: potency means the concentration at half of the fitted maximal effect. A digest of the protocol: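 Viability by ATP luminescence (CellTiter-Glo, 30 min RT) after 40 h compound treatment at 37 C/5% CO2, using 300 parental DNA repair-proficient DT40 cells per well.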

A short description of test [12]: qHTS assay for identifying genotoxic compounds that show differential cytotoxicity against isogenic chicken DT40 cell lines with known DNA damage response pathways - Rad54/Ku70 mutant cell line (AID 743015). Further: nearly all actives have a fitted effect of over 60% in size. Further: potency means the concentration at half of the fitted maximal effect.
Test [13] is described as follows: qHTS assay to identify small molecule antagonists of the androgen receptor (AR) signaling pathway - cell viability counter screen (AID 743033; further: nearly all actives have a fitted effect of over 45% in size; further: potency means the concentration at half of the fitted maximal effect).
Test [14] has as its target Androgen receptor (Homo sapiens) (UniProt P10275). As to the kind of experiment: qHTS assay to identify small molecule antagonists of the androgen receptor (AR) signaling pathway (AID 743035; active means well fitted inhibition curve with a large enough effect in the signal ratio in the repeat runs, not every such curve was filed as active; the % refers to the signal ratio; further: potency means the concentration at half of the fitted maximal effect). A digest of the protocol:
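Antagonist mode: AR-bla HEK293 cells co-treated with test compounds and agonist R1881 for 16 h at 37C, 5% CO2. Beta-lactamase activity read as FRET fluorescence after 2 h room-temperature substrate loading.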

For test [15] the target is unchanged. As to the kind of experiment: qHTS assay to identify small molecule agonists of the androgen receptor (AR) signaling pathway (AID 743036; active means well fitted activation curve with a large enough effect in the signal ratio in the repeat runs, with a control signal flat, not every such curve was filed as active; the % refers to the signal ratio). The gist of the method:
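AR-UAS-bla HEK293 cells, plated 4 h before dosing, were treated with compound for 16 h at 37C. beta-Lactamase reporter read after 2 h with LiveBLAzer B/G FRET substrate at room temperature.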

The nature of test [16]: qHTS assay to identify small molecule antagonists of the androgen receptor (AR) signaling pathway using the MDA cell line - cell viability counter screen (AID 743041; further: nearly all actives have a fitted effect of over 45% in size). The gist of the method: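 qHTS viability read-out; MDA-kb2 AR-luc; R1881-stimulated; 16 h exposure at 37C, 0% CO2; CellTiter-Fluor, 30 min; fluorescence intensity.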
The target in test [17] is Androgen receptor (Homo sapiens) (UniProt P10275). As to the kind of experiment: qHTS assay to identify small molecule antagonists of the androgen receptor (AR) signaling pathway using the MDA cell line (AID 743042; further: nearly all actives have a fitted effect of over 55% in size; further: potency means the concentration at half of the fitted maximal effect). The gist of the method: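 MDA-kb2 cells (human breast carcinoma, stably carrying an MMTV-luciferase reporter responsive to AR and GR) were plated at 3,000 cells/well and preincubated 5 hr at 37C, then given compound plus R1881 agonist for 16 h. ONE-Glo luminescence was read.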

Test [18] is described as follows: qHTS assay for identifying genotoxic compounds that show differential cytotoxicity against isogenic chicken DT40 cell lines with known DNA damage response pathways - Rev3 mutant cell line (AID 743014). Further: nearly all actives have a fitted effect of over 55% in size. Further: potency means the concentration at half of the fitted maximal effect.
The target in test [19] is Androgen receptor (Homo sapiens) (UniProt P10275). As to the kind of experiment: qHTS assay to identify small molecule agonists of the androgen receptor (AR) signaling pathway using the MDA cell line (AID 743040; further: nearly all actives have a fitted effect of over 20% in size). A digest of the protocol:
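Agonist activity is measured as luciferase luminescence in human MDA-kb2 cells whose MMTV reporter responds to both AR and GR. Compounds in DMSO incubate 16 h at 37C, 0% CO2, and ONE-Glo is read after 30 min.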

Test [20] can be described thus: qHTS assay to test for compound auto fluorescence at 460 nm (blue) in HEK293 cell free culture (AID 720681). The gist of the method:
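Test compounds were pinned into cell-free culture medium (DMEM with 10% FBS) and fluorescence was read directly at Ex/Em 405/460 nm. Signals were expressed as fluorescence equivalents of triamterene, with DMSO vehicle as control.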
Tags describe the fitted curve by direction and shape or compound fluorescence and quenching.

Sequence of Androgen receptor (Homo sapiens) (P10275 whole entry, looked up): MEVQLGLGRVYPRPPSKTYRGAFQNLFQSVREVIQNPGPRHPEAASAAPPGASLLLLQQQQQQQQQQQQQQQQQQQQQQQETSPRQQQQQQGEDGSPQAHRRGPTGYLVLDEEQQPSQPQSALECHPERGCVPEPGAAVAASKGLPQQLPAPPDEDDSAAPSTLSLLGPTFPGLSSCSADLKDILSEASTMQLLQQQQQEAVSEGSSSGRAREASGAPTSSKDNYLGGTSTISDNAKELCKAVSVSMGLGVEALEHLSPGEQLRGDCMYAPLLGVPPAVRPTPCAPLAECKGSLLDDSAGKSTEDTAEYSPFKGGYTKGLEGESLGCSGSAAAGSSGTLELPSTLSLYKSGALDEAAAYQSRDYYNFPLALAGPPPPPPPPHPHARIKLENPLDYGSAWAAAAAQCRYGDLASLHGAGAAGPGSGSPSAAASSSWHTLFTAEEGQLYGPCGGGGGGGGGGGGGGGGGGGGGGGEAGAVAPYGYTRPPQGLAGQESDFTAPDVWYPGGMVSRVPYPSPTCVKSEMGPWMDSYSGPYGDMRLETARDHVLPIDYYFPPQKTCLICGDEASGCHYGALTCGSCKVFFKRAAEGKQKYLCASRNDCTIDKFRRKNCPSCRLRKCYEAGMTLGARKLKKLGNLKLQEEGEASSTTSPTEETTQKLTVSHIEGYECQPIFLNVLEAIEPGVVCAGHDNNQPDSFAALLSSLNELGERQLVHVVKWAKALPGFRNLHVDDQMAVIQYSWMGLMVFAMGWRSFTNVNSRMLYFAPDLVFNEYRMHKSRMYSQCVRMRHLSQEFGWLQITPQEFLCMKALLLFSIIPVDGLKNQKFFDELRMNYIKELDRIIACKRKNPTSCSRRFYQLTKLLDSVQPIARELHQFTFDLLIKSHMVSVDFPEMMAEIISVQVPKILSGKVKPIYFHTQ
Sequence of Glucocorticoid receptor (Homo sapiens) (P04150 whole entry, looked up): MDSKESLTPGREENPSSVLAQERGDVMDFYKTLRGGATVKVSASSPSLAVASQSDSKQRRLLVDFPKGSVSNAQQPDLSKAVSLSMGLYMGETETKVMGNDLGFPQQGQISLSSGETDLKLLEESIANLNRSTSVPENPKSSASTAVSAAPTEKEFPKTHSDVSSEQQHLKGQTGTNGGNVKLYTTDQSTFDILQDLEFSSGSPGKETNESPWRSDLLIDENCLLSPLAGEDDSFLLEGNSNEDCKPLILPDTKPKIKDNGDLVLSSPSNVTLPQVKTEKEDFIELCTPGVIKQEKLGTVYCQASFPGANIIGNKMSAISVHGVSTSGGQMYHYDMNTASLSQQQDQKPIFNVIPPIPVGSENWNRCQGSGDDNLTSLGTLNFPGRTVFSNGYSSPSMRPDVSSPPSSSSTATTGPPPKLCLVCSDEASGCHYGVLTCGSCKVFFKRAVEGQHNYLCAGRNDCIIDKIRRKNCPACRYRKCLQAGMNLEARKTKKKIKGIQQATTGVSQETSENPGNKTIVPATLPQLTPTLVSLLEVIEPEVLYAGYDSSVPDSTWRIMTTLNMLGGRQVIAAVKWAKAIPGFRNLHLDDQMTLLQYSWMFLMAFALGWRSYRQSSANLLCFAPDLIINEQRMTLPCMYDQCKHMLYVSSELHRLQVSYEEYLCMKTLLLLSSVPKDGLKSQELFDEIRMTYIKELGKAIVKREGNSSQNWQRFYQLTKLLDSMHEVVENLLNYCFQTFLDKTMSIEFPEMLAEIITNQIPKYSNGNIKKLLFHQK

As for `O=C1CC[C@@H](C(=O)N2CSC[C@H]2C(=O)O)N1` ([pGlu]-[Thz]-OH), the Potency entry in test [1], in [2], in test [3], in test [4], in test [6] and in [8] was “inactive” each time. Besides, the Potency entry in [9], in test [10], in test [11], in test [12], in test [13] and in [14] was “inactive” in each case. Further, the Potency entry in test [15], in test [16] and in test [17] was “inactive” each time. Moreover, the call in test [5] and in test [7] was inactive.

Turning to `CC(=O)Nc1c(I)c(C(=O)O)c(I)c(N(C)C(C)=O)c1I`, the Potency result in test [1], in test [2], in test [3], in test [4], in test [8] and in test [9] was “inactive” in each case. In addition, the Potency entry in test [10], in test [11], in [18], in test [12], in [13] and in test [16] was “inactive” each time. Besides, the call in test [7] was inactive.

In the case of `O=P(O)(O)OC(CO)CO`, the Potency result in test [1], in test [2], in [3], in test [4], in test [6] and in test [8] was “inactive” each time. Moreover, the Potency entry in [10], in test [11], in [18], in test [12], in test [13] and in [16] was “inactive” throughout. The call in [5] and in test [7] was inactive.

Turning to `CCOC(=O)Oc1c(OC)cc(C(=O)O[C@@H]2C[C@@H]3CN4CCc5c([nH]c6cc(OC)ccc56)[C@H]4C[C@@H]3[C@H](C(=O)OC)[C@H]2OC)cc1OC`, the Potency entry in test [1], in [2], in [4], in [6], in test [10] and in test [13] was “inactive” each time. Moreover, the call in [5] and in test [7] was inactive. Moreover, the Potency in [11] was 10.1 µM (active); in [18], 11.4 µM (active); in test [12], 12.7 µM (active).

On to `CC[C@]1(O)CC2CN(CCc3c([nH]c4ccccc34)[C@@](C(=O)OC)(c3cc4c(cc3OC)N(C)[C@H]3[C@@](O)(C(N)=O)[C@H](O)[C@]5(CC)C=CCN6CC[C@]43[C@@H]65)C2)C1` (stereo not given in full), for which the Potency entry in test [1], in test [2], in [4], in [6], in [8] and in test [10] was “inactive” throughout. In addition, the Potency result in test [13], in [19], in test [16] and in test [17] was “inactive” in each case. The outcome in test [5] and in test [7] was inactive. The Potency is 0.0473 µM (active) in [11], 0.0531 µM (active) in test [18], 0.0596 µM (active) in test [12] and 0.213 µM (active) in [14].

Turning to `CN(C)CCC=C1c2ccccc2C(C)(C)c2ccccc21`, the Potency entry in [1], in [2], in test [3], in test [4], in test [8] and in test [10] was “inactive” throughout. The result in test [5] was inactive. Further, the Potency in [11] is 9.44 µM (active); in test [18] it was 13.3 µM (active); in [12], 13.3 µM (active).

`CNC(C)[C@@H]1CC[C@@H](N)[C@@H](O[C@H]2[C@H](O)[C@@H](O[C@H]3OC[C@](C)(O)[C@H](NC)[C@H]3O)[C@H](N)C[C@@H]2N)O1` (stereo not given in full): the Potency entry in test [20], in [2], in [3], in test [4] and in [6] was “inactive” in each case. The molecule was classed as inactive in test [5] and in test [7].

For the molecule `COc1ccc(-c2noc(CC(=O)O)c2-c2ccc(OC)cc2)cc1`, the Potency entry in test [1], in test [2], in [3], in test [4], in [8] and in test [9] was “inactive” throughout. The Potency result in test [10], in test [12], in test [13] and in test [17] was “inactive” each time. For the same molecule, the result in [5] and in test [7] was inactive.

For `O=C(NNCS(=O)(=O)O)c1ccncc1`, the Potency result in test [1], in [2], in test [3], in [4], in [6] and in test [8] was “inactive” throughout. The Potency result in test [10], in test [11], in test [18], in test [13] and in [16] was “inactive” in each case. The call in test [5] and in test [7] was inactive.

For the molecule `C=C1C(=O)O[C@H]2[C@H]1CC/C(C)=C\CC[C@@]1(C)O[C@@H]21`, the Potency result in [1], in [2], in [3], in [4], in [6] and in test [19] was “inactive” each time. Besides, the molecule was called inactive in [5] and in test [7]. The Potency in test [11] is 2.98 µM (active); in [12] it was 4.22 µM (active); in test [13], 23.9 µM (active); in [14], 23.9 µM (active); in test [17] it was 6.68 µM (active).

As to `Cc1cc2nc3c(=O)[nH]c(=O)nc-3n(C[C@H](O)[C@H](O)[C@H](O)COP(=O)(O)OP(=O)(O)OC[C@H]3O[C@@H](n4cnc5c(N)ncnc54)[C@H](O)[C@@H]3O)c2cc1C`, the Potency was 22.4 µM [fluorescent] (active) in [1], 15.8 µM [fluorescent] (active) in [2] and 12.6 µM [fluorescent] (active) in test [6]. Besides, the Potency entry in [3], in [4], in test [8], in [10], in [11] and in test [18] was “inactive” in each case. Also, the Potency entry in [12], in test [13], in [19] and in test [17] was “inactive” in each case. Besides, the molecule was classed as inactive in [5] and in test [7].

Turning to `O=C(CCCN1CCC(C(=O)c2ccc(F)cc2)CC1)c1ccc(F)cc1`, the Potency entry in [1], in [2], in test [3], in test [4], in [6] and in test [10] was “inactive” each time. For the same molecule, the Potency result in test [13] and in test [16] was “inactive” throughout. In addition, the outcome in test [5] and in [7] was inactive. For the same molecule, the Potency in test [11] is 8.41 µM (active); in test [18], 3.76 µM (active); in test [12], 7.5 µM (active).

In the case of `O=C1C(=O)c2ncccc2-c2cccnc21`, the Potency entry in test [1], in [2], in test [4], in test [6], in [8] and in test [10] was “inactive” each time. The Potency entry in [19], in test [16] and in test [17] was “inactive” each time. Also, the Potency in [11] is 5.96 µM (active); in test [18] it was 8.41 µM (active); in test [12], 4.22 µM (active); in test [14], 23.9 µM (active).

On to `C[C@H](O)[C@H](O)[C@H]1CNc2nc(N)[nH]c(=O)c2N1`, for which the Potency entry in test [1], in test [2], in [3], in [4], in [6] and in test [8] was “inactive” each time. Further, the Potency entry in test [9], in [10], in test [11], in test [18], in test [12] and in test [13] was “inactive” in each case. The Potency result in [16] is “inactive”.
